Our source for the outcome and AC50 values is PubChem BioAssay (EPA / NIEHS).

Read-out in test [1]: Tissue plasminogen activator (tPA), PLAT (gene 5327)
As to the kind of experiment: BSK_BE3C_tPA: BioMAP Diversity Plus: BE3C Assay for Tissue plasminogen activator (tPA) Biomarker Activity (AID 2283041).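 Note: tPA level quantified by ELISA one day after compound addition.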 The note with it: primary human bronchial epithelial cells; actives raise or lower the signal. The method in brief: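 Primary human bronchial epithelial cells in the BE3C system, exposed to compound for 24 h. tPA was quantified by ELISA; DMSO served as baseline, with gain or loss of signal fitted. Cytotoxicity checked in parallel cultures by SRB total-protein staining.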

Read-out in test [2]: Interleukin-8 (IL8), CXCL8 (gene 3576)
Briefly: BSK_CASM3C_IL8: BioMAP Diversity Plus: CASM3C Assay for Interleukin-8 (IL8) Biomarker Activity (AID 2283042).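 Note: IL-8 protein level quantified by ELISA.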 The note with it: primary human coronary artery smooth muscle cells; actives raise or lower the signal.

Read-out in test [3]: Human Leukocyte Antigen - DR isotype (HLADR), HLA-DRA (gene 3122)
Briefly: BSK_CASM3C_HLADR: BioMAP Diversity Plus: CASM3C Assay for Human Leukocyte Antigen - DR isotype (HLADR) Biomarker Activity (AID 2283043).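 Note: cell-surface HLA-DR protein level quantified by ELISA.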 The note with it: primary human coronary artery smooth muscle cells; actives raise or lower the signal.

Read-out in test [4]: Macrophage colony-stimulating factor (MCSF), CSF1 (gene 1435)
Briefly: BSK_CASM3C_MCSF: BioMAP Diversity Plus: CASM3C Assay for Macrophage colony-stimulating factor (MCSF) Biomarker Activity (AID 2283044).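 Note: M-CSF protein amount quantified by ELISA after 24 h exposure.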 The following applies: primary human coronary artery smooth muscle cells; actives raise or lower the signal.

Read-out in test [5]: Low-density lipoprotein receptor (LDLR), LDLR (gene 3949)
Briefly: BSK_CASM3C_LDLR: BioMAP Diversity Plus: CASM3C Assay for Low-density lipoprotein receptor (LDLR) Biomarker Activity (AID 2283045).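 Note: LDLR protein level on the cell surface quantified by ELISA.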 The following applies: primary human coronary artery smooth muscle cells; actives raise or lower the signal.

Read-out in test [6]: Monocyte Chemoattractant Protein-1 (MCP1), CCL2 (gene 6347)
As to the kind of experiment: BSK_CASM3C_MCP1: BioMAP Diversity Plus: CASM3C Assay for Monocyte Chemoattractant Protein-1 (MCP1) Biomarker Activity (AID 2283046).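 Note: MCP-1 level quantified by ELISA 24 h after dosing.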 The following applies: primary human coronary artery smooth muscle cells; actives raise or lower the signal.

The nature of test [7]: BSK_CASM3C_Proliferation: Cell Proliferation Assessment in the BioMAP Diversity Plus: CASM3C Assay (AID 2283047).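 Note: sulforhodamine B total protein stain as relative cell number at 560 nm; sub-confluent cells exposed 48 h before staining; fitted both ways against DMSO so gain or loss of cell number.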 The note with it: primary human coronary artery smooth muscle cells.
Read-out in test [8]: Monokine induced gamma interferon (MIG), CXCL9 (gene 4283)
Briefly: BSK_CASM3C_MIG: BioMAP Diversity Plus: CASM3C Assay for Monokine induced gamma interferon (MIG) Biomarker Activity (AID 2283048).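 Note: MIG protein level measured by ELISA.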 The following applies: primary human coronary artery smooth muscle cells; actives raise or lower the signal.

Read-out in test [9]: serum amyloid A (SAA), SAA1 (gene 6288)
As to the kind of experiment: BSK_CASM3C_SAA: BioMAP Diversity Plus: CASM3C Assay for serum amyloid A (SAA) Biomarker Activity (AID 2283049).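 Note: SAA protein level quantified by ELISA.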 The following applies: primary human coronary artery smooth muscle cells; actives raise or lower the signal.

The nature of test [10]: BSK_CASM3C_SRB: Viability Assessment in the BioMAP Diversity Plus: CASM3C Assay (AID 2283050). The following applies: primary human coronary artery smooth muscle cells.
Read-out in test [11]: Thrombomodulin, THBD (gene 7056)
Briefly: BSK_CASM3C_Thrombomodulin: BioMAP Diversity Plus: CASM3C Assay for Thrombomodulin Biomarker Activity (AID 2283051).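 Note: thrombomodulin protein level measured by ELISA 24 h after dosing.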 The note with it: primary human coronary artery smooth muscle cells; actives raise or lower the signal.

Read-out in test [12]: Tissue Factor, F3 (gene 2152)
As to the kind of experiment: BSK_CASM3C_TissueFactor: BioMAP Diversity Plus: CASM3C Assay for Tissue Factor Biomarker Activity (AID 2283052).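 Note: cell surface tissue factor protein level read by ELISA.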 The note with it: primary human coronary artery smooth muscle cells; actives raise or lower the signal.

Read-out in test [13]: Interferon-gamma inducible Protein 10 (IP10), CXCL10 (gene 3627)
As to the kind of experiment: BSK_hDFCGF_IP10: BioMAP Diversity Plus: hDFCGF Assay for Interferon-gamma inducible Protein 10 (IP10) Biomarker Activity (AID 2283053). The following applies: primary human foreskin fibroblasts; actives raise or lower the signal. The method in brief: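 Primary human foreskin fibroblasts exposed to chemicals for 24 h. IP-10 measured by ELISA; changes fitted bidirectionally against DMSO baseline.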

Read-out in test [14]: Urokinase-type plasminogen activator receptor (uPAR), PLAUR (gene 5329)
Briefly: BSK_CASM3C_uPAR: BioMAP Diversity Plus: CASM3C Assay for Urokinase-type plasminogen activator receptor (uPAR) Biomarker Activity (AID 2283054).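 Note: cell-surface uPAR protein level quantified by ELISA.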 The following applies: primary human coronary artery smooth muscle cells; actives raise or lower the signal.

Read-out in test [15]: Vascular cell adhesion molecule 1 (VCAM1), VCAM1 (gene 7412)
As to the kind of experiment: BSK_CASM3C_VCAM1: BioMAP Diversity Plus: CASM3C Assay for Vascular cell adhesion molecule 1 (VCAM1) Biomarker Activity (AID 2283055).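 Note: VCAM-1 protein level quantified by ELISA on the cells.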 The note with it: primary human coronary artery smooth muscle cells; actives raise or lower the signal.

Read-out in test [16]: Collagen III, COL3A1 (gene 1281)
Briefly: BSK_hDFCGF_CollagenIII: BioMAP Diversity Plus: hDFCGF Assay for Collagen III Biomarker Activity (AID 2283056). The note with it: primary human foreskin fibroblasts; actives raise or lower the signal. The method in brief:
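Response relative to DMSO, fitted in both directions, reflects ELISA-measured collagen III in human primary skin fibroblasts 24 h after compound addition.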

Read-out in test [17]: Epidermal growth factor receptor (EGFR), EGFR (gene 1956)
Briefly: BSK_hDFCGF_EGFR: BioMAP Diversity Plus: hDFCGF Assay for Epidermal growth factor receptor (EGFR) Biomarker Activity (AID 2283057). The note with it: primary human foreskin fibroblasts; actives raise or lower the signal. The method in brief: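 Primary human foreskin fibroblasts (hDFCGF system), sampled 24 h after dosing; EGFR quantified by ELISA. Bidirectional fit relative to DMSO baseline; SRB total-protein staining in parallel cultures for cytotoxicity.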

Read-out in test [18]: Interleukin-8 (IL8), CXCL8 (gene 3576)
Briefly: BSK_hDFCGF_IL8: BioMAP Diversity Plus: hDFCGF Assay for Interleukin-8 (IL8) Biomarker Activity (AID 2283058). The note with it: primary human foreskin fibroblasts; actives raise or lower the signal. The method, boiled down:
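Fibroblast monolayers (human foreskin, hDFCGF) received test chemical for 24 h before ELISA detection of IL-8; either increases or decreases relative to DMSO count as activity.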

A short description of test [19]: BSK_hDFCGF_Proliferation: Cell Proliferation Assessment in the BioMAP Diversity Plus: hDFCGF Assay (AID 2283059).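 Note: curves fitted for both rise and fall of signal versus DMSO baseline.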 The following applies: primary human foreskin fibroblasts. The method in brief: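 This proliferation readout used SRB total-protein staining of human foreskin fibroblasts […], normalized to DMSO with bidirectional curve fitting.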
Read-out in test [20]: Macrophage colony-stimulating factor (MCSF), CSF1 (gene 1435)
Briefly: BSK_hDFCGF_MCSF: BioMAP Diversity Plus: hDFCGF Assay for Macrophage colony-stimulating factor (MCSF) Biomarker Activity (AID 2283060). The note with it: primary human foreskin fibroblasts; actives raise or lower the signal. The method, boiled down: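 fibroblasts (human foreskin, primary), 24 h post-dose; M-CSF by ELISA; bidirectional fit, DMSO = baseline.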

Active and inactive are the calls of the source. Rule for the calls: active = hit-call score of the fitted dose curve at least 0.9, where 1 is the maximum; inactive = score below 0.9.

With `Nc1ccn([C@@H]2O[C@H](CO)[C@@H](O)[C@@H]2O)c(=O)n1`, the result in test [1], in test [2], in [3], in test [4], in [5] and in test [6] was inactive. The result in test [8], in test [9], in test [10], in [11], in [12] and in test [13] was inactive. The outcome in test [14], in test [15], in test [16], in test [17], in [18] and in test [20] was inactive. For the same compound, the AC50 in test [7] was 148 nM (active); in [19], 615 nM (active).
On to `O=S(=O)(O)c1ccc(N=Nc2c(O)ccc3cc(S(=O)(=O)O)ccc23)cc1`, for which the outcome in [1], in test [2], in test [3], in test [4], in test [5] and in [6] was inactive. The result in test [7], in test [8], in test [9], in [10], in test [11] and in test [12] was inactive. Besides, the outcome in [13], in [14], in test [15], in test [16], in [17] and in test [18] was inactive. Moreover, the outcome in [19] and in [20] was inactive.
In the case of `CCCCCCOC(=O)CC(CC(=O)OCCCCCC)(OC(=O)CCC)C(=O)OCCCCCC`, the outcome in test [1], in test [2], in test [3], in test [4], in test [5] and in test [6] was inactive. Also, the result in test [7], in test [8], in [9], in test [10], in test [11] and in test [12] was inactive. Also, the result in test [13], in test [14], in test [15], in test [16], in [17] and in [18] was inactive. The result in test [19] and in test [20] was inactive.
Turning to `Cn1c(=O)c2[nH]cnc2n(C)c1=O`, the result in test [1], in test [2], in test [3], in [4], in test [5] and in test [6] was inactive. In addition, the result in test [7], in [8], in test [9], in test [10], in test [11] and in test [12] was inactive. Besides, the outcome in test [13], in test [14], in test [15], in test [16], in test [17] and in test [18] was inactive. In addition, the result in [19] and in test [20] was inactive.
With `OCc1ccccc1`, the outcome in [1], in test [2], in test [3], in test [4], in [5] and in test [6] was inactive. In addition, the outcome in [7], in test [8], in test [9], in [10], in test [11] and in test [12] was inactive. Further, the outcome in [13], in [14], in test [15], in [16], in [17] and in test [18] was inactive. In addition, the outcome in test [19] and in test [20] was inactive.
On to `C[C@]12C=CC(=O)C=C1CC[C@H]1[C@@H]3C[C@@H](O)[C@](O)(C(=O)CO)[C@@]3(C)C[C@H](O)[C@@]12F`, for which the result in test [1], in test [5], in [7], in test [8], in [10] and in test [13] was inactive. The outcome in [14], in [15], in test [16], in test [17] and in [18] was inactive. Moreover, the AC50 was 246 nM (active) in [2]; 148 nM (active) in test [3]; 417 nM (active) in [4]; 148 nM (active) in [6]; 354 nM (active) in [9]; 3970 nM (active) in [11]. Also, the AC50 in test [12] is 149 nM (active); in [19], 818 nM (active); in [20], 580 nM (active).
